An excerpt weighted towards active compounds, which were near 1.4% of everything screened.
NPR1 activator: GC-A (human) enzyme activation; 370,000 tested, 0.14% active; AID 1671463; P16066; HEK293 GC-A cells, cGMP TR-FRET, EC30 ANP; 0% at EC30 ANP, 100% saturating ANP; activation, % at 10 µM; in the data active means activation above about 40%
A3A deaminase: blocks human APOBEC3A ssDNA deamination | 330,000 tested, 0.41% active | recombinant A3A, FAM/TAMRA ssDNA deamination fluorescence | inhibition, % at 20 µM | P31941;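 active means at least 40% inhibition at 20 µM here, with at most 30% in a related deaminase screen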
Target sequence (P31941 whole entry, looked up): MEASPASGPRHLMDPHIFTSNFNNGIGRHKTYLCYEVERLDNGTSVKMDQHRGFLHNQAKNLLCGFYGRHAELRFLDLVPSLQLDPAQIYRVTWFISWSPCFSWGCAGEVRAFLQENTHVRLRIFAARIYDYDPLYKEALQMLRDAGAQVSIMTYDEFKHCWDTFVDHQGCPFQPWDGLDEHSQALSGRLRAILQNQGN
FAS TE block: inhibitors of human fatty acid synthase thioesterase domain; P49327; recombinant FAS-TE, OMFH fluorogenic substrate, fluorescence endpoint; inhibition, % at 15 µM; 360,000 tested, 0.67% active;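 active means compounds whose normalised, plate-corrected inhibition of enzyme fluorescence in the single-dose primary screen is 50% or more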
A3G deaminase: inhibitors of human APOBEC3G DNA deaminase. inhibition, % at 20 µM. 330,000 tested, 0.28% active. Q9HC16. recombinant A3G, ssDNA deamination FAM/TAMRA fluorescence. AID 493012;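 active means inhibition of at least 40% at 20 µM, with no more than 30% in the related APOBEC3A deaminase screen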
Target sequence (Q9HC16 whole entry, looked up): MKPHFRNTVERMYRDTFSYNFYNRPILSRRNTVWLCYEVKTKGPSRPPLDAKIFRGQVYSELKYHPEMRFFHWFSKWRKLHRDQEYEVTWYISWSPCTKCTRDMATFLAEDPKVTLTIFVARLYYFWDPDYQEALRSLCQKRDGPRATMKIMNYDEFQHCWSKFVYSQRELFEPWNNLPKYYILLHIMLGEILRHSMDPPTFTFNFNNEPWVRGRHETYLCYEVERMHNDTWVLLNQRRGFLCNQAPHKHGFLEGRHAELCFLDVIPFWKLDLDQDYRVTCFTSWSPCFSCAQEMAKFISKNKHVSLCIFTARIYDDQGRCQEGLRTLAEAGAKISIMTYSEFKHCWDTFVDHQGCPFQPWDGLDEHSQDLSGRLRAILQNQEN
NPR2 activator: GC-B (human) receptor activation; P20594; HEK293-GC-B cells, CNP EC30, cGMP TR-FRET; 0% at EC30 CNP, 100% saturating CNP; activation, % at 10 µM; 370,000 tested, 0.11% active;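 active means activation at 10 µM reaching about 35% in either raw or pattern-adjusted values, limit read from the data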
FAS-TE inh conf: confirmation of human fatty acid synthase thioesterase inhibitors | shares compounds with FAS TE block | recombinant FAS-TE, OMFH fluorogenic substrate, fluorescence | inhibition, % at 15 µM | 2,300 tested, 45% active | AID 624325;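 active means compounds inhibiting the enzyme by at least 50% at 15 µM in any one of the replicates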
Numbers stand for hits; . = inactive; / = no result shown.

SMILES	NPR1 activator	A3A deaminase	FAS TE block	A3G deaminase	NPR2 activator	FAS-TE inh conf
O=C1CC(c2ccccc2)c2cc(O)ccc2O1 (stereo not drawn)	/	.	.	.	/	/
CCOc1ccccc1NC(=O)c1cc2c(C)nn(-c3ccccc3)c2s1	.	/	/	/	.	/
CS(=O)(=O)c1ccc2nc(NC(=O)c3cc(-c4ccccc4)nn3-c3ccccc3)sc2c1	.	.	86	.	.	.
Cn1ncc2c(Nc3cccc(Cl)c3)nc(Nc3cccc(Cl)c3)nc21	.	.	57	.	.	.
O=C(NN1C(=O)c2ccccc2NC1c1ccc([N+](=O)[O-])o1)c1ccccc1 (stereo not drawn)	.	.	52.2	.	.	.
COC(=O)[C@]1(Cc2ccccc2)N[C@H](c2ccc(-c3ccc(Cl)c(Cl)c3)cc2)[C@@H]2C(=O)N(C)C(=O)[C@@H]21	.	.	90	.	.	.
COC(=O)CN1C(=O)N/C(=C/c2ccc(C)o2)C1=O	.	.	.	.	.	/
O=[N+]([O-])c1ccccc1/C=N/Nc1nc(N2CCCC2)nc(N2CCCC2)n1	.	.	.	.	.	/
COC(=O)N1C(=O)[C@](Cc2ccccc2)(c2ccccc2)N1C(=O)OC	.	.	63	.	.	75
COc1ccc(CN2CCC(CNC(=O)NC(C)C)CC2)cc1	.	/	/	/	.	/
CN(c1ccccc1)S(=O)(=O)c1cccc(NC(=O)CCNC(=O)c2ccc([N+](=O)[O-])cc2)c1	.	.	54	.	.	61
CCCCN(C)C(=O)CSc1nnc(-c2cc(OC)c(OC)c(OC)c2)o1	.	/	/	/	.	/
Cc1sc(NC(=O)c2ccco2)c(C(Nc2ccccn2)c2ccccc2)c1C (stereo not drawn)	.	.	60	.	.	.
COc1ccc(NC(=O)c2cccc(Oc3ccc([N+](=O)[O-])cc3Cl)c2)cc1	.	.	52	.	.	.
CCC(=O)N1CC2(CC(c3cccc(NC(=O)COc4ccc(Cl)cc4)c3)=NO2)C[C@@H]1C(N)=O (stereo partly drawn)	/	.	/	.	/	/
COc1ccc(CC(=O)Nc2nc(-c3ccc(F)c(F)c3)cs2)cc1	.	.	.	.	.	/
O=S(=O)(c1ccccc1)N1CCN(S(=O)(=O)c2ccc3c(c2)OCCO3)CC1	.	/	/	/	.	/
Cc1ccc(C2CC(c3ccc(Br)cc3)=NN2C(=O)CSC2=NN3CCCC(=O)N=C3S2)cc1 (stereo not drawn)	.	.	54.2	.	.	.
Cc1cccc(C(=O)Nc2cc(Cl)ccc2-n2cncn2)c1[N+](=O)[O-]	.	.	.	.	.	/
Cc1cccc(C(=O)NCCC(=O)Nc2ccc(F)c([N+](=O)[O-])c2)c1	.	.	54	.	.	68
Cc1ccc2nc(SCC(=O)Nc3ccc(F)c([N+](=O)[O-])c3)[nH]c2c1	.	.	62	.	.	68
CCOC1=C2[C@H](c3ccc(CC)cc3)N(S(=O)(=O)c3ccc(C)cc3)C[C@H]2C(C#N)(C#N)C(C#N)(C#N)C1	.	/	80	/	.	.
O=C(NCCC(=O)N(CCc1ccccc1)Cc1ccccc1)c1ccc([N+](=O)[O-])cc1	.	.	61	.	.	42
CN(C(=O)[C@@H]1CC=C[C@@H]2CCN(C3CCCCC3)C(=O)[C@@H]21)c1ccccc1	.	/	/	/	.	/
O=C(CCN1CCN(c2ccccc2)CC1)Nc1ccc(Cl)cc1	.	.	.	.	.	/
SMILES	NPR1 activator	A3A deaminase	FAS TE block	A3G deaminase	NPR2 activator	FAS-TE inh conf
O=C(CSc1nc2ncccc2[nH]1)NCc1ccco1	.	.	.	.	.	/
CC(=O)OCCCNc1cc(SCc2ccco2)c2nonc2c1[N+](=O)[O-]	.	.	.	.	.	/
Nc1cc2c3c(cccc3c1)C(=O)N(CCN1CCCC1)C2=O	.	/	.	/	.	/
CN[C@H]1C[C@H]2c3[nH]c4c(-c5cccc(C)c5)cccc4c3CCN2C[C@H]1[C@H](C)O	.	/	/	/	.	/
O=C(C(=O)N1CCC(CNS(=O)(=O)c2ccc(F)c(F)c2)CC1)c1cc2ccccc2o1	.	/	/	/	.	/
COC[C@@H]1CCCN1c1ccc2c(c1)OCCCN(C1CC1)S2(=O)=O	.	/	/	/	.	/
COc1ccc2[nH]c3c(c2c1)CCN1C(=O)C(CC(=O)NCc2ccco2)C[C@H](C(=O)N2CCOCC2)[C@@]31CCC1CCCC1 (stereo partly drawn)	.	.	64.6	.	.	76.3
COC(=O)c1ccc(S(=O)(=O)N2CCC(NC(=O)CCc3ccccc3)CC2)cc1	.	/	/	/	.	/
C[C@]12C(=O)N(c3cccc(F)c3)C(=O)N1[C@H]1c3ccccc3OC[C@@H]1[C@H]2c1ccccc1	.	.	68	.	.	.
O=S1(=O)N[C@@H](Cc2ccccc2)COc2cccc(NCCCN3CCOCC3)c21	.	/	/	/	.	/
COc1ccccc1N1CCN(C(=O)c2ccc(Cn3c(=S)[nH]c4cc5c(cc4c3=O)OCO5)cc2)CC1	.	.	53	.	.	.
Cc1ccc2cc(COC(=O)c3cccc([N+](=O)[O-])c3)c(=O)[nH]c2c1	.	.	62.9	.	.	.
COc1ccc(C2=NN(C(=O)CSc3nc(=O)n4cc(C)ccc4n3)C(c3ccc(C)cc3)C2)cc1 (stereo not drawn)	.	.	69.4	.	.	40.2
COC(=O)Cc1nnn2c1[C@H](C)[C@H](c1ccccc1Br)OC[C@H](C)C2	.	/	/	/	.	/
O=C(NCCOc1ccccc1)c1cc(C(=O)NCCOc2ccccc2)cc([N+](=O)[O-])c1	.	.	75	.	.	77
CC1=CC(C)(C)N(C(=O)c2ccccc2)c2ccccc21	.	.	.	.	.	/
O=[N+]([O-])c1ccc(CN2[C@H](COCc3ccccc3)C=CS2(=O)=O)cc1	.	/	/	/	.	/
CN(Cc1ccccc1)C(=O)COC(=O)c1cc([N+](=O)[O-])ccc1N1CCOCC1	.	.	91.5	.	.	91.2
C[C@H]1[C@H](NC(=O)c2ccc(Cl)cc2)CC[C@@]23CCCN2C(=O)CCC[C@@H]13	.	/	/	/	.	/
O=[N+]([O-])c1ccc(-c2nc(Nc3cccc(O)c3)c3ccccc3n2)cc1	.	.	56.3	.	.	54.4
O=C(OCCN1CCN(C2CN(Cc3cn(Cc4ccccc4C(F)(F)F)nn3)S(=O)(=O)C2)CC1)c1cc2ccccc2o1 (stereo not drawn)	.	/	/	/	.	/

Screening results: PubChem, Sanford-Burnham Center for Chemical Genomics
